In the library only some 5% were active in any assay of this set; here they are far more common.
SENP8 block-1 – SENP8 (human) protease inhibition. Q96LD8. recombinant SENP8, Nedd8 substrate fluorescence. inhibition, % at 20 µM. 360,000 tested, 0.64% active. AID 602440; in the data active means inhibition mostly above about 40%, no sharp cut-off; inactive means mostly below about 27%
SENP8 block-2 – blocks the human protease SENP8 | Q96LD8 | purified SENP8, Z-RLRGG-aminoluciferin cleavage, luminescence | inhibition, % at 10 µM | 330,000 tested, 1.2% active; in the data active means inhibition above about 50%
SENP7 block – SENP7 protease inhibition. Q9BQF6. recombinant SENP7, Z-RLRGG-aminoluciferin luminescence, 40 min. inhibition, % at 5 µM. 330,000 tested, 1.5% active. AID 434973;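 active means inhibition above about 50% at the single test dose, limit read from the data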;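 further: plate controls were DMSO with enzyme for no effect and no enzyme buffer wells for full effect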
AHR activator – activators of human aryl hydrocarbon receptor. P35869. AHR-responsive luciferase reporter cells, luminescence. activation, % at 5 µM. 320,000 tested, 2.5% active. AID 2796; in the data active means activation above about 47%;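 further: 0% = vehicle wells and 100% = reference agonist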
EBI2 antag – blocks human EBI2 receptor beta-arrestin signaling. 360,000 tested, 0.81% active. inhibition, % at 5 µM. AID 651636. EBI2 beta-arrestin recruitment, luminescence, 7a,25-OHC stimulated; in the data active means inhibition above about 38%;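 further: enzyme fragment complementation signal reports receptor beta-arrestin coupling in cells; 0% = agonist plus DMSO wells and 100% = wells without agonist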
SENP6 inh – inhibitors of human SENP6 protease; Q9GZR1; Recombinant SENP6 catalytic domain, aminoluciferin luminescence; inhibition, % at 10 µM; 330,000 tested, 1.8% active; AID 2599;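 active means inhibition above about 50% at the single tested dose, limit read from the data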;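 further: plate controls were DMSO wells with enzyme for no effect and DMSO wells lacking enzyme for full effect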
Target sequence (Q9GZR1 628-1112 limits assumed): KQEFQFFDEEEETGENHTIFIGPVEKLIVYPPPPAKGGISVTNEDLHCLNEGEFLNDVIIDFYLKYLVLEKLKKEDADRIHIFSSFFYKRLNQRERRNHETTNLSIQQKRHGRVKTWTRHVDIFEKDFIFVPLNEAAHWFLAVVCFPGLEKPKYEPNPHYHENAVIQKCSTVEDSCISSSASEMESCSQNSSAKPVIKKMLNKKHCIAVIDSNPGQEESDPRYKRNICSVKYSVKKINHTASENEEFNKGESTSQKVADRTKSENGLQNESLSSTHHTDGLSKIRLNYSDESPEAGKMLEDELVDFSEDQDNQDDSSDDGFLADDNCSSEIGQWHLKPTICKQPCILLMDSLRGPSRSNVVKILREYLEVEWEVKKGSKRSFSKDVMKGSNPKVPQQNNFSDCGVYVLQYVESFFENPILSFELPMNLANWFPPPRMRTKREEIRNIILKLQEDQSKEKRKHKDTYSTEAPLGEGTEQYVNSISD
SENP8 confirm – human SENP8 inhibition, confirmed; shares compounds with SENP7 block; Recombinant SENP8, Z-RLRGG-aminoluciferin luminescence, 60 min; inhibition, % at 12.5 µM; 6,200 tested, 40% active; AID 488912;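 active means mean inhibition across replicates above about 50%, limit read from the data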
SENP6 conf – confirmation of human SENP6 protease inhibitors; shares compounds with SENP7 block; recombinant SENP6, Z-RLRGG-aminoluciferin luminescence; inhibition, % at 12.5 µM; 6,200 tested, 58% active
SENP7 conf – human SENP7 inhibition, confirmed. shares compounds with SENP7 block. recombinant SENP7, Z-RLRGG-aminoluciferin luminescence, 40 min. inhibition, % at 12.5 µM. 6,200 tested, 69% active. AID 488917
Casp3 select – caspase-3 inhibition (SENP selectivity assay); shares compounds with SENP7 block; purified caspase-3, Z-DEVD-aminoluciferin luminescence, 60 min; inhibition, % at 12.5 µM; 6,200 tested, 60% active; AID 488918;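 active means mean inhibition above about 50%, limit read from the data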;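 further: plate controls were enzyme with DMSO for no effect and wells without caspase-3 for full effect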
Luc interf – interferes with luciferase luminescence in SENP counter-screen. shares compounds with SENP7 block. Pre-incubated SENP8/Z-RLRGG-aminoluciferin, luciferase luminescence interference. inhibition, % at 12.5 µM. 6,200 tested, 39% active;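 active means mean inhibition above about 50% when retested at one dose, limit read from the data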;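 further: plate controls were DMSO wells with completed reaction for no effect and substrate without enzyme for full effect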
* marks the source's active call; other numbers are inactive results; i = inactive; nt = not tested or not shown.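 How the source made its calls, unless noted: active means mean inhibition above about 50% in the one-dose retest (limit read from the data); inactive means the rest.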

SMILES | SENP8 block-1 | SENP8 block-2 | SENP7 block | AHR activator | EBI2 antag | SENP6 inh | SENP8 confirm | SENP6 conf | SENP7 conf | Casp3 select | Luc interf
CC(C)n1nnc(-c2ccc(OCc3ccccc3F)cc2)n1 | -1 | 90* | 90* | 2 | 1 | 90* | -8 | 91* | 100* | 82* | 62*
CCOC(=O)C(=NCCCN1CCOCC1)NNc1cccc(C(F)(F)F)c1 | -28 | 1 | 4 | 3 | -2 | -2 | nt | nt | nt | nt | nt
COc1ccc2oc(C(=O)Nc3nnc(C)s3)c(C)c2c1 | i | 34 | 62* | -7 | 0 | 15 | 3 | 6 | 21 | 29 | 4
COc1cc(N/N=C/c2ccccc2O)ncn1 | -19 | 1 | 71* | 17 | -9 | 74* | 63* | 63* | 89* | 75* | 59*
Oc1c(Br)cc(Br)cc1C=Nc1cccnc1 | -10 | 24 | 16 | 1 | -3 | 55* | 13 | 42 | 26 | 12 | 5
O=C(Nc1ccc(N2CCCC2)cc1)C(c1ccccc1)c1ccccc1 | -15 | -3 | 6 | 1 | 2 | -4 | nt | nt | nt | nt | nt
CCc1c(C)nc(SCC(N)=O)c(C#N)c1C | 4 | -7 | 0 | -2 | 3 | -23 | nt | nt | nt | nt | nt
COCCCNC(=O)CN(c1cc(Cl)ccc1OC)S(=O)(=O)c1ccc(C)c([N+](=O)[O-])c1 | 17 | -10 | -6 | -2 | -2 | 73* | 6 | 3 | -10 | -5 | -2
O=C(NNC(=S)Nc1ccccc1Cl)c1ccccc1Cl | 8 | 74* | 50 | 12 | -2 | 73* | 40 | 28 | 18 | 10 | 13
CC(C)c1cc(C(=O)OCC(=O)N2CCN(C(=O)c3ccco3)CC2)c(O)c(C(C)C)c1 | -102 | 6 | -3 | -1 | 12 | -4 | nt | nt | nt | nt | nt
O=C(Nc1nnc(SCc2ccccc2)s1)c1cccs1 | -197 | 69* | 53* | 27 | -1 | 86* | -4 | 25 | 36 | 30 | 6
O=C1CC(N2CCN(Cc3ccc4c(c3)OCO4)CC2)C(=O)N1c1ccccc1 (stereo unspecified) | 18 | 5 | 62* | 1 | -10 | -2 | 6 | 8 | -8 | -3 | 0
COc1ccccc1C(=O)N/C(=C/c1ccc(Br)cc1)C(=O)N1CCOCC1 | 19 | nt | nt | nt | 6 | nt | nt | nt | nt | nt | nt
O=c1c2ccccc2nnn1COc1cccc(Cl)c1 | 4 | 36 | 35 | 4 | -4 | 58* | 14 | 58* | 48 | 49 | 2
COc1ccc(/C=C/c2cc(C(=O)O)c3ccccc3n2)cc1 | -438 | 69* | 55* | -4 | -14 | -3 | -24 | -3 | 2 | -3 | 7
COc1ccccc1-c1cccc([C@@H]2C[C@H]3[C@H](CON3C)CN2S(=O)(=O)c2ccccc2C)c1 | -2 | nt | nt | nt | 4 | nt | nt | nt | nt | nt | nt
CSc1nc2ccc(NC(=O)c3ccc(F)c(F)c3)cc2s1 | -20 | 45 | 74* | 1 | 8 | 56* | 20 | 44 | 28 | 23 | 8
COc1ccc(CSc2nc(C)cc(C)c2S(C)(=O)=O)cc1 | -1 | 4 | -1 | 7 | 8 | -5 | nt | nt | nt | nt | nt
CCN(CC)c1ccc(C(=O)Nc2cccc(F)c2)cc1 | -155 | 59* | 59* | -5 | 11 | 84* | 71* | 74* | 93* | 64* | 68*
O=C(NCCc1ccccc1)c1ccc(CS(=O)Cc2cccc(Cl)c2)o1 (stereo unspecified) | 15 | 11 | 1 | 10 | 23 | -12 | nt | nt | nt | nt | nt
COc1ccc(-n2c(=O)[nH]cc(C(=O)Nc3ccc4c(c3)OCCO4)c2=O)cc1OC | -12 | 5 | 0 | 3 | 0 | 1 | nt | nt | nt | nt | nt

Assay outcomes from PubChem BioAssay.
